# High-throughput results from PubChem.
# CF NFkB inh: blocks PAF-induced NF-kB reporter in cystic fibrosis cells. KKLEB NF-kB-GFP reporter, GFP fluorescence overnight. 0.86% of 360,000 active. inhibition, % at 5 µM. AID 588850;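 active = at least 50% inhibition at 5 µM, scaled per plate between neutral and stimulator controls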;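 note: PAF is a Pseudomonas aeruginosa culture filtrate used as stimulus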
# HIF-2a block: blocks HIF-2a reporter activity; inhibition, % at 18.8 µM; 0.72% of 360,000 active; 786-0 RCC cells HIF-2a reporter, luciferase luminescence, overnight;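 active = inhibition of the luminescence signal of 40% or more relative to plate controls, in a single-dose primary screen at 18.75 µM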
# TRPM1 prom inh: MITF TRPM1 promoter inhibition in SK-MEL-5 cells; SK-MEL-5 TRPM1 promoter luciferase, 24 h; inhibition, % at 12.5 µM; 0.83% of 330,000 active;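 active = mean inhibition across replicates of 60% or more, whatever share of single replicates reaches that level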
# KKLEB tox: CF airway cell cytotoxicity counter-screen; KKLEB CF airway cells viability, ATPlite luminescence, overnight; active compounds read low; cells stimulated with P. aeruginosa culture filtrate; activity change (cytotoxicity), % at 5 µM; 0.36% of 360,000 active; AID 602141;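 active = corrected activity change at or below -50% at 5 µM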
# Peg3 prom inh: inhibitors of Peg3 promoter | 1.7% of 360,000 active | AID 588405 | inhibition, % at 20 µM | HeLa PEG-Prom luciferase reporter, luminescence, overnight;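 active = inhibition of at least 50% at 20 µM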
# Shn3 inh set2: Schnurri-3 reporter inhibition in Clone20 osteoblasts. AID 588674. 0.52% of 360,000 active. Clone20 osteoblast Shn3 3'UTR firefly luciferase, 24 h. inhibition, % at 12.5 µM;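 active = mean inhibition of at least 75% with every replicate also reaching 75%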
# CF NFkB inh conf: CF NF-kB inhibition confirmation, single concentration. shares compounds with CF NFkB inh. KKLEB CF airway cells, PAF-induced NF-kB-GFP fluorescence, overnight. inhibition, % at 5 µM. 64% of 1,300 active. AID 602472; in the data active = inhibition above about 40%;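 note: stimulus PAF is a Pseudomonas aeruginosa filtrate and not platelet activating factor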
# Mdm2-MdmX confirm: confirmation of inhibitors of human Mdm2/MdmX interaction, set 2. shares compounds with HIF-2a block. SaOS-2 split-luciferase Mdm2/MdmX complementation, luminescence. inhibition, % at 8 µM. 99% of 740 active. AID 504601;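 active = mean inhibition of the luminescence signal across two replicates at or above 26 percent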
# HIF-2a inh conf: confirmation of HIF-2a inhibitors | shares compounds with HIF-2a block | 786-0 RCC cells, HIF-2a luciferase reporter luminescence, overnight | inhibition, % at 18.8 µM | 56% of 1,800 active | AID 651580;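 active = mean inhibition across four replicates of at least 40 percent at the single tested concentration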
# HIF-1a cs: inhibits HIF-1a reporter, a counter-screen for HIF-2a inhibitors; MiaPaCa-2 HIF-1a luciferase reporter, desferoxamine, overnight; shares compounds with HIF-2a block; 72% of 1,800 active; inhibition, % at 18.8 µM; AID 651589;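 active = mean inhibition of the reporter signal across four replicates at the single tested dose of 50% or more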
# Numbers stand for hits; i = inactive; nt = no result shown. The list is not random: actives were taken first. Their share in the collection is about 2.8%.
SMILES,CF NFkB inh,HIF-2a block,TRPM1 prom inh,KKLEB tox,Peg3 prom inh,Shn3 inh set2,CF NFkB inh conf,HIF-2a inh conf,HIF-1a cs,others
Cc1cc(C(=O)Cn2ncc(Cl)c(Cl)c2=O)c(C)n1CC(F)(F)F,76.9,94.3,i,i,99.7,i,i,i,103.3,
COc1ccc(-c2cc(-c3nc4ccccn4c3NCc3ccccc3)ccc2OC)cc1,71.0,i,85.2,i,99.7,96.8,96.6,nt,nt,Mdm2-MdmX confirm=102.5
C=C1C(=O)C23C(O)C1CCC2C12COC3(O)C(O)C1C(C)(C)CCC2O (stereo not drawn),81.9,95.4,nt,i,94.0,i,70.1,93.8,105.2,
O=C(O)CSc1ncnc2scc(-c3ccccc3)c12,i,i,i,i,i,i,nt,nt,nt,
CC(C)(C)C(=O)Cn1ncc(Br)c(Br)c1=O,78.3,94.3,92.8,i,97.1,89.4,i,93.4,105.2,
CS(=O)(=O)c1ccc(C(=O)OCC(=O)NC23CC4CC(CC(C4)C2)C3)cc1[N+](=O)[O-],61.4,92.0,i,i,100.3,i,i,64.0,94.3,
CCOc1ccccc1CNC(=O)CN1C(=O)CSc2ccc(S(=O)(=O)N3CCOCC3)cc21,i,i,i,i,i,i,nt,nt,nt,
c1ccc(-c2nnc(N3CCN(c4ccccn4)CC3)c3ccccc23)cc1,i,i,i,i,i,i,nt,nt,nt,
CCC(C(=O)Nc1ccc2c(c1)OCCO2)n1c(=O)[nH]c2ccccc2c1=O (stereo not drawn),i,i,i,i,i,i,nt,nt,nt,
O=C(c1ccc(S(=O)(=O)c2cccc(Cl)c2)c([N+](=O)[O-])c1)N1CCN(Cc2ccccc2)CC1,77.5,i,i,i,i,i,i,nt,nt,Mdm2-MdmX confirm=101.0
Cc1ccc(-c2nc3ncccc3o2)cc1NC(=O)c1ccc2c(c1)OCO2,i,i,i,i,i,i,nt,nt,nt,
Nc1nc(N)nc(-c2cc(O)ccc2O)n1,54.0,i,i,i,i,i,72.0,nt,nt,Mdm2-MdmX confirm=101.5
CCN(CC)c1nc(C#N)nc(N(CC)CC)n1,i,i,i,i,i,i,nt,nt,nt,
CC(=O)OC[C@@H]1CN(Cc2ccccc2)C[C@H](n2cnc3c(NCC(C)C)ncnc32)O1,i,i,nt,i,i,i,nt,nt,nt,
CCOC(=O)COc1ccc2ccccc2c1/C=C/[N+](=O)[O-],62.3,90.2,82.9,i,107.0,94.6,106.7,85.8,104.4,
NC(=O)c1ccsc1NC(=O)COC(=O)/C=C/c1ccc([N+](=O)[O-])cc1,i,i,i,i,i,i,nt,nt,nt,
CCOC(=O)N1C(=O)[C@@](c2ccc(Cl)cc2)(C(C)C)N1C(=O)OCC,69.8,67.6,i,i,99.6,i,i,57.8,85.1,
CN(c1ncnc(N)c1[N+](=O)[O-])C1CCCCC1,83.7,i,i,i,i,i,93.3,nt,nt,Mdm2-MdmX confirm=87.1
CCN1CCN(Cc2ccc(C(=O)Nc3ccc(C)c(NCc4cnc(NC(=O)OC)cn4)c3)cc2C(F)(F)F)CC1,i,i,i,i,i,i,nt,nt,nt,
Cn1ncc2c(O/N=C(\N)c3ccc(C(C)(C)C)cc3)ncnc21,57.9,93.1,80.1,i,112.2,i,87.8,98.3,i,Mdm2-MdmX confirm=103.0
Cc1nn(CC(=O)NCCCN2CCN(Cc3ccccc3)CC2)c(=O)c2cc(-c3ccccc3)nn12,i,i,i,i,i,i,nt,nt,nt,
Cn1nnnc1Sc1ncnc2scc(-c3cccc(S(C)(=O)=O)c3)c12,52.1,63.4,77.9,i,100.1,i,i,i,65.7,
COC(=O)C1=C(C(=O)OC)[C@@H]2N(Cc3ccccc3)c3ccccc3[C@@]23C[C@@H](C(=O)OC)N(C(=O)c2ccc(Br)cc2)C3=N1,69.1,i,i,i,84.5,96.6,78.1,nt,nt,Mdm2-MdmX confirm=97.7
COc1ccc2cc3c(N)nn(C(=O)c4ccc(F)cc4)c3nc2c1,62.6,i,i,i,i,i,72.1,nt,nt,Mdm2-MdmX confirm=91.5
C=CCN1c2ccccc2[C@]23C[C@@H](C(=O)OC)N(C(=O)c4ccc(Br)cc4)C2=NC(C(=O)OC)=C(C(=O)OC)[C@H]13,70.7,i,i,i,74.2,i,58.1,nt,nt,Mdm2-MdmX confirm=96.5
SMILES,CF NFkB inh,HIF-2a block,TRPM1 prom inh,KKLEB tox,Peg3 prom inh,Shn3 inh set2,CF NFkB inh conf,HIF-2a inh conf,HIF-1a cs,others
COc1ccc(CNCc2cc(Cl)ccc2O)cc1,i,i,i,i,i,i,nt,nt,nt,
CC(=O)Nc1ccc(Nc2nc(-c3sc(NC(C)=O)nc3C)cs2)cc1,67.3,67.8,i,i,i,i,87.1,66.0,91.0,
CC(C)(C)NC(=O)CN(CCc1ccccc1)C(=O)c1csnn1,i,i,i,i,i,i,nt,nt,nt,
Cn1nnnc1Sc1ncnc2scc(-c3ccccc3Cl)c12,56.2,65.4,i,i,105.6,i,i,i,90.7,
CC1CC2(CCCC2)Nc2ccc(F)cc21 (stereo not drawn),i,i,i,i,i,i,nt,nt,nt,
O=C1/C(=C/C=C/c2ccccc2)Oc2c1ccc(O)c2CN1CCN(CCO)CC1,i,i,i,i,i,i,nt,nt,nt,
CN(C(=O)c1cccc(NC(=O)Cc2ccc(NC(=O)C3CCCN(C(=O)CCc4ccccc4)C3)cc2)c1)C1CCCC1 (stereo not drawn),i,i,i,i,i,i,nt,nt,nt,
COc1ccc(-c2csc3ncnc(Sc4nnnn4C)c23)cc1,58.5,61.7,i,i,69.0,i,54.2,62.4,103.9,
CC(C)(C)CC(=O)Nc1nnc(SCC(=O)N2CCCCC2)s1,i,i,i,i,i,i,nt,nt,nt,
CC(c1nnc(SCC(=O)Nc2cccnc2Cl)n1Cc1ccccc1)N(C)C (stereo not drawn),i,i,i,i,i,i,nt,nt,nt,
CCCCN1C(C)=CC(=C2C(=O)c3ccccc3C2=O)C=C1C,i,i,i,i,i,i,nt,nt,nt,
CCOc1ccc(-c2nnc(SCC(=O)N3CCNC3=O)o2)cc1,i,i,i,i,i,i,nt,nt,nt,
Cc1ccccc1Cn1cnc2c(cnn2C(C)(C)C)c1=O,i,i,i,i,i,i,nt,nt,nt,
O=C(COC(=O)c1ccccc1C(=O)c1ccc(Cl)c([N+](=O)[O-])c1)NC1CCCCCC1,86.1,92.8,99.8,i,104.3,i,105.8,i,105.6,Mdm2-MdmX confirm=103.5
CCCCN(c1ccccc1)c1ncnc(N)c1[N+](=O)[O-],76.2,i,i,i,i,i,93.2,nt,nt,Mdm2-MdmX confirm=86.2
CC1=CC(C)(C)Nc2ccc(OC(=O)CN3C(=O)c4ccccc4C3=O)cc21,50.9,87.5,i,i,102.0,i,i,88.0,95.9,
Cn1c(N)c(C(=O)COC(=O)c2ccccc2C(=O)c2ccc(Cl)c([N+](=O)[O-])c2)c(=O)n(C)c1=O,65.3,71.0,92.0,i,96.2,i,i,i,93.0,
